Screening data: PubChem, National Center for Advancing Translational Sciences (NCATS)
Rows were chosen to be rich in hits. Some 7.2% of all compounds tested hit in one or more screens of this group.
HCV inh: inhibitors of hepatitis C virus infection; Huh7.5.1 HCVcc-Cre infection, luciferase reporter, 44 h; Potency, µM (titrated, usually from 41.8 µM), for inactives: at the top dose activity change, negative = inhibition, most hits filed as inhibitors; 340,000 compounds, 3.4% hits; AID 651820
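Antiviral activity was scored by luciferase reporter output from cells infected with HCVcc-Cre (~0.5 moi) in presence of compound, 44 h infection period, cells seeded 1,000/well 4 h prior.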
Sm TGR inh: blocks Schistosoma mansoni thioredoxin glutathione reductase; Q962Y6; purified TGR, DTNB reduction, TNB absorbance 405 nm; Potency, µM (top dose mostly 114 µM), without a hit: top-dose activity change, negative = inhibition, most hits filed as inhibitors; 360,000 compounds, 3% hits; further: nearly all actives have a fitted effect of over 60% in size
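Kinetic colorimetric format: TGR-catalysed, NADPH-driven DTNB reduction monitored via TNB absorbance. Enzyme dispensed at 20 nM; compound exposure 15 min at room temperature before reaction start.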
FMDV inh: antivirals against foot and mouth disease virus | FMDV antiviral cell-based qHTS | Potency, µM (top dose mostly 57.9 µM), inactives show top-dose activity change, negative = inhibition, most hits filed as inhibitors | 410,000 compounds, 1.2% hits; calls by dose curve; tested in HEK293T cells; further: read-out not given here; nearly all actives have a fitted effect of over 45% in size
LASV entry inh: inhibitors of Lassa virus binding or cell entry; Potency, µM (series often up to 37.9 µM), without a hit: at the highest dose activity change, negative = inhibition, hits mostly inhibitors; Lassa virus pseudotype entry inhibition, cell reporter; 300,000 compounds, 1.2% hits; calls by dose curve; tested in HEK293 cells; further: nearly all actives have a fitted effect of over 50% in size
Marburg entry inh: Marburg virus entry inhibition; 300,000 compounds, 1.8% hits; Potency, µM (series often up to 37.8 µM), for the others: top-dose activity change, negative = inhibition, most hits filed as inhibitors; Marburg virus pseudotyped entry inhibition, cell reporter; calls by dose curve; tested in HEK293 cells
RE007 growth inh: less growth of the S. pombe RE007 Vpr strain. S. pombe RE007 Vpr strain, BacTiter-Glo ATP luminescence, 24 h. 360,000 compounds, 0.21% hits. Potency, µM (titrated, usually from 92.2 µM), without a hit: at the highest dose activity change, negative = less growth, hits mostly inhibitors; active means well fitted falling curve with a large enough effect; inconclusive means small, poorly fitted or top-dose-only effect; inactive means no such curve, though single readings can be large or run the other way; further: nearly all actives have a fitted effect of over 50% in size
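Fission yeast RE007 carrying one integrated HIV-1 vpr copy, seeded at OD 0.01 in PMG+AL medium with 23 nL pinned compound. Grown 24 h at 30 degrees; viability read by BacTiter-Glo luminescence after 5 min.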
* marks the source's active call; other numbers are inactive results; i = inactive; ? = inconclusive; nt = no result shown; [ ] = remark or other dose. Unless noted, the call rests on the fitted dose curve; in most records, active means well fitted curve in the direction sought with a large enough effect; inconclusive means small, poorly fitted or top-dose-only effect, or another doubt; inactive means no such curve, though single readings can be large; an effect the other way counts as inactive or inconclusive. On the % scale 0 is the no-effect control and ±100 the full control effect; potency means the concentration at half of the fitted maximal effect.

SMILES | HCV inh | Sm TGR inh | FMDV inh | LASV entry inh | Marburg entry inh | RE007 growth inh
COc1ccc(C2=CC(c3c(C)nn(-c4ccccc4)c3Cl)n3nnnc3N2)cc1OC (configuration not stated) | 11.2µM* | 17.8µM* | 17.8µM* | ? | ? | 18.2%
Cc1ccc(CN2CCNC(=O)C2CC(=O)N(C)C2CCOCC2)cc1 (configuration not stated) | 9.3% | 44.7µM* | 5.0% | 3.2% | 0.2% | -0.9%
Cc1ccc(N2C(=O)CC(Sc3ccccc3C(=O)O)C2=O)cc1 (configuration not stated) | 12.2% | 12.6µM* | -13.8% | 17.0% | -5.7% | 10µM*
CCc1nc(OCc2ccccc2)c2sc3nc4c(cc3c2n1)COC(C)(C)C4 | nt | -18.5% | 18.5% | 21.8%[14.3 µM] | 16.4µM* | 11.6%
Cc1cc(C)nc(-n2nc(C)cc2NC(=O)CN2CCc3ccccc3C2)n1 | -24.3% | ? | ? | ? | ? | 55.5%
O=C(c1cc(-c2ccc3c(c2)OCO3)on1)N1CCCCC1 | ? | 1.5% | -29.6% | 2.82µM* | ? | -9.0%
C[C@@]12CCC[C@H]1C1CC[C@H]3C[C@H](O)CC[C@]3(C)C1CC2 (some centres not stated) | nt | nt | -19.7% | nt | nt | nt
CSc1ccc(/C=N\NC(=O)CNc2ccc(C)cc2)cc1 | 10.3% | -2.2% | nt | 1.3µM* | -7.6% | -10.3%
COc1ccccc1CN(Cc1cc2cc(C)cc(C)c2[nH]c1=O)Cc1nnnn1CC1CCCO1 (configuration not stated) | -20.6% | 1.1% | nt | ? | 10.3µM* | 8.3%
Cc1ccc(N2C(=O)CC(Sc3ccccc3C(=O)O)C2=O)c([N+](=O)[O-])c1 (configuration not stated) | 21.8% | nt | -7.0% | 10.8%[46.1 µM] | 29.3%[46.1 µM] | ?
O=C1C2C(C(=O)N1Cc1ccco1)C1C=CC2C12CC2 (configuration not stated) | -1.1% | -18.0% | -15.4% | 3.3% | 10.3% | -7.9%
COc1ccccc1C(=O)NCCC(=O)NCC1CCCO1 (configuration not stated) | 10.8% | -5.9% | -11.4% | nt | nt | 25.4%
Cn1c(=O)c2c(nc(Sc3ncccn3)n2Cc2ccc(Cl)cc2)n(C)c1=O | 25.1µM* | 1.2% | ? | nt | nt | 6.6%
CCOC(=O)C1=C(C)NC(C)=C(C(=O)OCC)C1c1ccc(OC)c(OC)c1 | nt | nt | ? | nt | nt | -18.0%
Cc1ccc(Nc2nc(N)nc(CN3CCc4ccccc4C3)n2)cc1 | ? | -7.6% | -16.7% | 23.1µM* | ? | -1.4%
Cc1ccc(N(CC(=O)Nc2ccc(C)c(F)c2)S(=O)(=O)c2c(C)n[nH]c2C)cc1 | nt | 11.7% | -24.8% | -22.7%[46.1 µM] | -8.7%[46.1 µM] | nt
CCc1c(C)sc2c1CCN(C(=O)Nc1ccccc1C(F)(F)F)C2c1ccccc1 (configuration not stated) | nt | 8.9% | -20.9% | -17.8%[46.1 µM] | nt | nt
CCOc1ccc(Nc2cc(C)nc3ccc(C)cc23)cc1 | ? | nt | ? | 11.2µM* | ? | ?
O=C(CC(SCCO)c1ccc2c(c1)OCO2)c1cccs1 (configuration not stated) | ? | -3.8% | 31.5% | -28.7% | ? | -22.2%
Cc1cnc(C)c(-c2cccc3c2OC(CNC(=O)C2(c4ccc(Cl)cc4)CC2)C3)n1 (configuration not stated) | nt | nt | -7.7% | nt | nt | nt
O=C(NN=C1CCCC1)c1ccc(Cl)cc1 | 14.7% | 0.0% | 19.8% | nt | nt | -7.5%
Cc1cc(C(=O)Nc2ccccc2-c2nc(CNC(=O)c3ccc(F)cc3F)c(C)o2)c(C)o1 | nt | nt | -2.4% | nt | nt | nt
CCc1ccc(OCC(=O)NC(Cc2c[nH]c3ccccc23)C(=O)O)cc1 (configuration not stated) | nt | 5.6% | -3.2% | 24.3%[46.1 µM] | 0.9%[46.1 µM] | nt
CCOC(=O)N1CCN(S(=O)(=O)c2ccc(C(=O)NNc3nc4ccc(Cl)cc4s3)cc2)CC1 | 7.08µM* | -5.4% | ? | ? | 18.4µM* | 7.1%
O=C(CSc1ccc(-c2ccco2)nn1)N1CCCCCC1 | -1.7% | 25.1µM* | 0.0% | 1.2% | ? | -5.9%
SMILES | HCV inh | Sm TGR inh | FMDV inh | LASV entry inh | Marburg entry inh | RE007 growth inh
COc1ccc(C(=O)NCC23C=CC(O2)C2C(=O)N(Cc4ccccc4)C(=O)C23)cc1 (configuration not stated) | ? | 3.55µM* | ? | -9.2% | -0.7% | 25.1µM*
Cc1ccc(-n2ncc3c(N4CCN(C)CC4)ncnc32)cc1Cl | nt | -21.2% | 0.0% | ? | nt | nt
CCN(CC)CCCN1CC(O)=C(c2nc3ccccc3s2)C1=N | 11.2µM* | 5.5% | ? | ? | ? | -2.7%
O=C(Cn1nc(Cl)nc1Cl)c1ccc2c(c1)OCCO2 | 25.4% | 20µM* | ? | -6.0% | ? | ?
CCc1nc2cc(C(=O)N(C)CC3CCCN(C)C3)cc(NC(=O)c3ccccc3OC)c2n1C (configuration not stated) | nt | nt | -6.2% | nt | nt | nt
Cc1nc(C)c(C(=O)N2CCc3c(cnc(C)c3CNC(=O)c3cncs3)C2)s1 | nt | nt | -8.0% | nt | nt | nt
O=C(NCCNCC(O)COc1ccc(O)cc1)N1CCOCC1 (configuration not stated) | 0.316µM* | nt | -16.3% | nt | ? | 3.6%[18.4 µM]
O=C(/C(=N/N=C/c1ccc(O)c(O)c1O)c1ccccc1)c1ccccc1 | ? | 0.3% | -26.6% | 8.91µM* | ? | -7.6%
Cc1ccc(N2C(=O)CC(Sc3ncccc3C(=O)O)C2=O)cc1 (configuration not stated) | 15.0% | 5.6% | 21.5% | -1.0% | 1.9% | 1.0%
Cc1cccc(NC(c2ccc(O)cc2)c2ccc3ccc(C)nc3c2O)n1 (configuration not stated) | ? | 0.355µM* | -12.7% | 20.6µM* | -1.7% | -1.3%
O=C(CC(SCc1ccco1)c1ccc(O)cc1)c1cccs1 (configuration not stated) | -17.6% | 28.2µM* | -3.4% | 14.7% | -2.5% | -17.3%
CCC1CCCCN1CC(=O)c1c(C)[nH]c2cc(C)ccc12 (configuration not stated) | -4.5% | 44.7µM* | -7.9% | 3.9%[46.1 µM] | -23.1%[46.1 µM] | -9.8%
C=C(C)C(=O)OCC(O)COc1ccc(C(C)(C)c2ccc(OCC(O)COC(=O)C(=C)C)cc2)cc1 (configuration not stated) | -0.9% | 0.8% | 39.8µM* | nt | nt | 5.0%[18.4 µM]
CCN(CC)c1ccc(NC(=O)COc2ccccc2C#N)cc1S(=O)(=O)Nc1ccc(OC)cc1 | ? | -10.1% | 89.2% | ? | ? | nt
CCN(CC)CCN=Cc1c(O)n(CCc2ccccc2)c(=O)[nH]c1=O | 18.1% | 25.1µM* | -10.2% | 0.3% | 6.5% | -1.9%
COc1ccc(CNc2nc3c(S(=O)(=O)c4ccccc4)nnn3c3ccc(Cl)cc23)cc1 | nt | 10.5% | -0.7% | nt | -9.4%[46.1 µM] | nt
COc1cc(SC#N)ccc1N=Cc1c(C)[nH]n(-c2ccc(C)c(C)c2)c1=O | ? | 5.7% | 12.6µM* | 11.2µM* | ? | -29.1%
C=C(C)C(=O)Nc1cccc(C2=NOC3(C2)C[C@@H](C(N)=O)N(C(=O)/C=C/C=C/C)C3)c1 (some centres not stated) | -25.3% | 8.91µM* | -16.4% | nt | nt | 3.7%
O=C(O)/C=C\C(=O)Nc1ccccc1N1CCN(c2ccccc2)CC1 | 4.2% | 11.2µM* | 14.1% | nt | nt | -0.9%
COc1ccc(C2c3ccc4ccccc4c3Oc3ncn(CCN(C)C)c(=N)c32)cc1 (configuration not stated) | 2.82µM* | -3.1% | -17.8% | ? | 8.91µM* | 8.6%
